AmpC inh detg = inhibitors of E. coli AmpC beta-lactamase with detergent; P00811; Potency, µM (top dose mostly 114 µM), without a hit: top-dose activity change, negative = inhibition, hits mostly inhibitors; AID 485294; AmpC hydrolysis of nitrocefin, absorbance 480 nm, 0.01% Triton; hit rate 0.041% among 370,000;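 further: potency means the concentration at half of the fitted maximal effect; 0% = no-compound wells and -100% = no-enzyme wells; nearly all actives have a fitted effect of over 25% in size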
Target sequence (P00811 whole entry, looked up): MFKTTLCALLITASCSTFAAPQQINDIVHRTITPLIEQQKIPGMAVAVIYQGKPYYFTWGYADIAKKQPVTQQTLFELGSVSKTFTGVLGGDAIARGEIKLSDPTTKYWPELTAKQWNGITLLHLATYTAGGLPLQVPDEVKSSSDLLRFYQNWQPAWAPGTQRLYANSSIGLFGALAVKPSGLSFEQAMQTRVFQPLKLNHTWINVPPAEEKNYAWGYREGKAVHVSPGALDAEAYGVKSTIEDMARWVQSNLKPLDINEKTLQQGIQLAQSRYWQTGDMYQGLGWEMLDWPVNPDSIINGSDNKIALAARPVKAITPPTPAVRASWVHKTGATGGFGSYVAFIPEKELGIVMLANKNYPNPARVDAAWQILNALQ
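20 mM phosphate pH 7.0 + 0.01% (detergent screen) or 0.0001% Triton X-100; 5.3 nM AmpC reagent; cpd preinc 15 min RT; nitrocefin (800 uM stock) to start; A480 q20 s × 4 min; Activity was normalised to no-enzyme and no-compound control wells.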
CHX counter = counter-screen hit for Shiga toxin inhibitors, cycloheximide; cell reporter, cycloheximide protein synthesis inhibition counterscreen; max response, %; AID 2314; hit rate 12% among 300,000; in the data active means max response mostly above about 13%, no sharp cut-off; inactive means mostly below about 14%; further: read at 38.3 µM for the half of the compounds with a filed dose; 0% is about no effect
Shiga inhibitor = Shiga toxin inhibition | Vero cells, Shiga toxin protein synthesis inhibition reporter | inhibition, % at 38.7 µM | hit rate 9.2% among 290,000 | AID 2315; in the data active means inhibition mostly above about 28%, no sharp cut-off; inactive means mostly below about 43%; further: 0% is about no effect
NS1 inh = influenza NS1 inhibition. Potency, µM (highest dose often 46.1 µM), for the others: top-dose activity, positive = more growth. hit rate 0.4% among 270,000; calls by dose curve; further: potency means the concentration at half of the fitted maximal effect; actives are rising curves; nearly all actives have a fitted effect of over 50% in size
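Read-out: OD600 growth recovery of NS1-expressing budding yeast. Cells grown overnight at 30C in -URA glucose medium, washed, resuspended and diluted 1:100 in 2% galactose assay medium, pH 6.0. Same strain lacking NS1 served as positive control.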
AmpC no deterg = AmpC beta-lactamase inhibition without detergent | P00811 | AmpC nitrocefin hydrolysis, absorbance 480 nm, 0.0001% Triton | Potency, µM (doses to about 57.1 µM), without a hit: at the highest dose activity change, negative = inhibition, actives largely listed as inhibitors | hit rate 0.52% among 330,000;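 further: potency means the concentration at half of the fitted maximal effect; plate controls were no compound for no effect and no enzyme for full effect; nearly all actives have a fitted effect of over 20% in size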
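20 mM phosphate pH 7.0 + 0.01% (detergent screen) or 0.0001% Triton X-100; 5.3 nM AmpC reagent; cpd preinc 15 min RT; nitrocefin (800 uM stock) to start; A480 q20 s × 4 min; Activity was normalised to no-enzyme and no-compound control wells.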
Starred values were filed as active, the others as inactive; ? = inconclusive; . = no result shown; + = active, no number; ! = a repeat was not active; [ ] = remark or other dose. This is one part of a sample in which hits are shown more often than they occur. Unless noted, the call rests on the fitted dose curve; in most records, active means well fitted curve in the direction sought with a large enough effect; inconclusive means small, poorly fitted or top-dose-only effect, or another doubt; inactive means no such curve, though single readings can be large; an effect the other way counts as inactive or inconclusive.

SMILES	AmpC inh detg	CHX counter	Shiga inhibitor	NS1 inh	AmpC no deterg
Oc1c(Br)cc(Br)cc1C=Nc1ccc2c(c1)OCO2	-9.6%	1.4	23.1	4.2%	-41.9%
CCOC(=O)Nc1ccc(S(=O)(=O)NCc2ccccc2)cc1	-5.8%	-3.3	-6.6	-19.3%	-15.9%
O=C(CCc1ccccc1)NNC(=S)NC(=O)c1ccc(Cl)cc1	-12.6%	18.0	3.1	-111.7%	-16.4%
O=c1c2ccccc2nc(-c2cccs2)n1-c1ccc2ccccc2c1	4.6%	28.8*	+	16.2%	-12.8%
O=C1C2C(c3cccc(/C=C/c4ccccc4)c3)CC=CC2C(c2ccc(C(F)(F)F)cc2)N1Cc1ccccc1 (stereo not drawn)	-4.6%	16.8	53.8*!	-1.0%	-31.3%
CC(=O)c1cccc(NS(=O)(=O)c2ccc3[nH]c4c(c3c2)CCCCCC4)c1	16.1%	.	.	.	.
Cc1ncc(CO)c(CNc2ccc(-c3nc4ccccc4[nH]3)cc2)c1O	3.5%	15.5*	28.4	1.6%	-24.6%
CCC(C)c1ccc(NC(=O)c2c([N+](=O)[O-])cnn2CC)cc1 (stereo not drawn)	?	19.5*	44.1	-46.6%	18.4%
CC(C)(C)c1csc(NC(=O)Cc2cccs2)n1	0.7%	32.6*	61.3*	-3.3%	-31.8%
O=C(NCC(c1ccc2c(c1)OCO2)N1CCN(c2ccccc2F)CC1)c1ccccc1F (stereo not drawn)	8.1%	.	.	.	.
O=[N+]([O-])c1nn(-c2ccc3c(c2)OCCO3)n(O)c1=NC1CCCCCC1	-0.9%	31.9*	83.5*	-59.3%	-11.2%
CCN(CC)CC(=O)Nc1c(C)cc(C(C)(C)C)cc1C	?	32.0*	39.6*	1.4%	42.1%
O=C(c1cccc(S(=O)(=O)N2CCOCC2)c1)N1CCCc2ccccc21	-4.9%	-2.6	-3.8	-1.5%	14.5%
O=C(O)CC1(CC(=O)Nc2ccc3ccccc3n2)CCCCC1	1.2%	7.1	-5.3	2.9%	-26.9%
Cc1cccc2cc(/C=C/C(=O)c3ccco3)c(Cl)nc12	-5.6%	11.6*	15.5	-46.7%	-15.0%
CC(C)c1ccc(NC(=O)CSC2=Nc3ccccc3C3=NC(CC(=O)NCc4ccc(F)cc4)C(=O)N23)cc1 (stereo not drawn)	3.5%	.	.	.	.
Cc1ccc(C)c(S(=O)(=O)N2CCCOC2CNC(=O)C(=O)NCCCn2ccnc2)c1 (stereo not drawn)	-6.2%	-3.1	-6.1	-3.4%	-3.9%
Clc1ccc(OCc2cn3cccnc3n2)c2ncccc12	2.0%	34.9*	100.6*	-9.6%	-1.3%
CN(Cc1ccccc1)C(=O)c1ccc([N+](=O)[O-])o1	2.4%	19.2*	42.4*	-30.1%	-20.1%
O=C(Nc1ccc2nn(-c3ccc(F)cc3)nc2c1)c1cccnc1	-0.4%	12.9	-8.2	0.7%	8.7%
Cc1ccc(NC(=O)c2nc(S(C)(=O)=O)ncc2N(Cc2ccco2)Cc2ccco2)cc1	-5.7%	.	.	.	.
Cc1csc(NC(=O)c2cncc(Br)c2)n1	-1.8%	53.2*	56.7	-5.6%	-13.2%
CC(/C=N/NC(=O)CSc1ccccn1)=C\c1ccc(C(C)C)cc1	-5.4%	107.7*	+	7.5%	-22.7%
COc1ccc(/C=N/Nc2ncnc(Cl)c2N)cc1OC	-1.7%	13.9*	13.0	0.7%	-15.4%
Cc1nn(C)cc1/C=C/C(=O)c1ccc(O)cc1	-5.5%	38.0*	39.7*	-11.7%	-24.4%
SMILES	AmpC inh detg	CHX counter	Shiga inhibitor	NS1 inh	AmpC no deterg
Cc1oc2ncn(C)c(=O)c2c1C(=O)Nc1ccc(F)cc1	4.3%	.	.	.	.
CCN(CC(=O)Nc1ccc2c(c1)OCCO2)S(=O)(=O)c1ccc(F)cc1	?	-4.4	17.9	2.1%	-16.1%
COc1ccccc1N1CCN(C(=O)c2cccc(C(=O)N3CCN(c4ccccc4OC)CC3)c2)CC1	-14.4%	-1.4	-7.8	-25.2%	215.1%
Cn1c(C2=C(O)CN(Cc3ccccc3)C2=N)nc2ccccc21	6.1%	33.1*	33.3*	1.4%	2.7%
CCc1ccc(Cn2c(CNS(=O)(=O)c3ccc4c(c3)CCCC4)nc3cccnc32)cc1	-1.9%	.	.	.	.
CC(C)NC(=S)Nc1ccc(Oc2ccccc2)cc1	-3.8%	15.1	28.9*	-41.5%	1.0%
COc1cc(/C=N/NC(=O)c2ccncc2)ccc1OCC(=O)Nc1ccccc1	-5.1%	30.3*	56.1*	-11.1%	-12.3%
Cc1ccccc1-n1cc(-c2ccccc2)nc1SCC(=O)Nc1ccc(F)cc1	0.1%	.	.	.	.
Cc1ccc(CCNC(=O)c2ccc3c(c2)N(Cc2ccc(F)cc2)CCS3)cc1	3.5%	.	.	.	.
O=C(COC(=O)c1cccc(S(=O)(=O)N2CCOCC2)c1)NCc1ccccc1	.	.	.	.	-13.1%
CC(C)(C)c1ccccc1NC(=O)CSc1nc(-c2cccs2)cc(C(F)(F)F)n1	20.9%	.	.	.	.
Cc1ccc(C(=O)c2coc3ccc(OCC(=O)O)cc23)cc1	?	22.2*	35.0*	2.8%	-15.7%
CN(C)c1ccnc(N(Cc2ccccc2)Cc2ccccc2)c1C#N	-4.1%	29.3*	49.9*	-25.9%	-40.6%
COc1ccc(C(=O)Nc2ccc(NC(=O)c3cccs3)cc2)cc1Cl	?	-0.9	-5.8	7.4%	-22.3%
CC1CCCC(C)N1C(=O)c1cc(-c2cccs2)on1 (stereo not drawn)	-7.0%	26.5*	70.2*	3.4%	-9.8%
Cc1cc(NCCCN2CCOCC2)n2ncc(-c3ccc(Cl)cc3)c2n1	?	21.9*	59.3	-125.6%	-1.7%
COc1ccccc1C(=O)Nc1ccc(C(=O)OCc2cc(=O)n3c4c(sc3n2)CCCC4)cc1	-2.4%	.	.	.	.
Cc1ccc(-n2nc(C)c3c(C(=O)O)cc(C)nc32)cc1	8.8%	.	.	.	.
O=C(NCCC1CC1(Cl)Cl)Nc1ccccc1 (stereo not drawn)	-1.1%	18.6	53.5*	0.0%	-11.6%
COc1cccc(C(=O)NCc2cn3cccc(C)c3n2)c1	31.2%	.	.	.	.
Cc1ccnc(NC(=O)CNC(=O)c2ccc3c(c2)OCO3)c1	-7.7%	26.1*	45.0*	1.5%	-16.3%
COC(=O)c1cccc(Nc2nn3c(=O)c4cc5c(cc4nc3s2)OCO5)c1	4.9%	.	.	.	.
COc1ccc(-c2c(=O)n(OCc3nc4ccccc4[nH]3)c3ccccc3[n+]2[O-])cc1	-6.0%	28.7*	32.6	-3.4%	-11.7%
CCC(=O)NC(=S)Nc1cccc(NC(=O)c2ccccc2C)c1	0.2%	-3.1	19.6	.	-6.1%
Cc1cccc2cc(/C=N/Nc3ccc(C(=O)O)cc3)c(Cl)nc12	-4.1%	68.3*	127.9*	-0.3%	-45.5%
SMILES	AmpC inh detg	CHX counter	Shiga inhibitor	NS1 inh	AmpC no deterg
CCN(CC)S(=O)(=O)c1cc(NC(=O)CSc2nccn2C)ccc1C	-3.5%	16.3*	103.2*	.	-15.3%
CCC(=O)N1c2nc(-c3ccco3)nn2C2(CCCCC2)[C@@H]2CCCC[C@@H]21	18.2%	.	.	.	.
CCCCCOCC1CC(C/C(C)=N/Nc2nc(-c3ccccc3)cs2)C(=O)O1 (stereo not drawn)	5.3%	27.0*	69.2*	18.0%	-33.9%
CCOC(=O)C(C)n1nc(/C=C/c2ccc(OC)cc2)ccc1=O (stereo not drawn)	-5.2%	7.8	6.9	.	120.6%
C/C(=N\NC(=O)c1cccc(C)c1O)c1ccc(NC(=O)Cc2ccccc2)cc1	-14.2%	39.2*	45.3*	-8.7%	-39.5%
COc1ccc(NC(=O)CSc2nc(N)c(C(=O)Nc3ccc(N(C)C)cc3)s2)cc1	4.1%	39.7	123.5*	0.0%	-26.1%
c1ccc(-c2noc(-c3cccnc3)n2)cc1	-1.8%	32.8*	98.9*	-2.6%	.
C[C@@]12C(=O)OC(=O)[C@]1(C)C1CCC2O1	?	.	.	.	-14.7%
O=C(CSc1nnc(SCc2ccccc2)s1)N/N=C/C=C\c1ccco1	-5.5%	-2.5	-9.5	29.9%	-46.1%
Cc1cc(C)nc(Nc2n[nH]c(-c3ccc(C(C)(C)C)cc3)n2)n1	-0.1%	-1.8	-4.8	1.0%	-5.1%

Source: PubChem BioAssay
